Screens: PubChem BioAssay, several laboratories
Only some compounds are listed: those with a hit (about 2.4% of all), similar ones and a draw of the others.
PERK inh = block of dimerizer-induced PERK translation repression, primary screen, PERK inhibitor project, CHO PERK-DD cells, SEAP luminescence, HTS | Eukaryotic translation initiation factor 2-alpha kinase 3 (Homo sapiens), Q9NZJ5 | CHO PERK-DD fusion, SEAP luminescence translation reporter | inhibition, % at 5.6 µM | hit rate 0.17% among 220,000 | AID 1416, 2008;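 active = inhibition above the mean inhibition of all tested compounds plus 3 SD, set separately per screening campaign, cut at about 2.9% in these data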;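 note: PERK kinase domain activated by AP20187 dimerizer at 100 nM; 0% = DMSO with dimerizer and 100% = rapamycin at 8.4 µM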
PABP polyA inh = PABP poly(A) RNA binding inhibitors, primary screen, biochemical, fluorescence polarization, uHTS | Polyadenylate-binding protein 1 (Homo sapiens), P11940 | inhibition, % at 35 µM | hit rate 1% among 290,000;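 note: calls also rest on retests at 20 µM and on dose response follow-up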
PfM18AAP inh = PfM18AAP inhibitors, malaria aminopeptidase, primary screen, biochemical, QFRET, recombinant enzyme; M18 aspartyl aminopeptidase (Plasmodium falciparum 3D7); H-Glu-NHMec fluorogenic cleavage; inhibition, % at 7.35 µM; hit rate 1.2% among 290,000; AID 1822, 2009;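 active = inhibition above the campaign mean inhibition over all tested compounds plus 3 SD, cut at about 28% in these data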;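 note: 0% = plate median of test compound wells and 100% = 2 mM ZnCl2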
eIF4H FP inh = human eIF4H binding inhibitors, primary screen, translation initiation inhibitor project, biochemical, uHTS, fluorescence polarization; Eukaryotic translation initiation factor 4H (Homo sapiens), Q15056; eIF4H fluorescence polarization binding assay; inhibition, % at 35 µM; hit rate 0.94% among 290,000; AID 2012, 2009;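 note: calls also rest on retests at 20 µM and on dose response follow-up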
eIF4E-4G inh = eIF4E–eIF4G protein interaction inhibitors, primary screen, biochemical, uHTS, TR-FRET, eIF4GI fragment | Eukaryotic translation initiation factor 4E (Mus musculus) + Eukaryotic translation … | TR-FRET eIF4E-eIF4GI(517-606) binding, 2 h | inhibition, % at 21.7 µM | hit rate 0.37% among 220,000 | AID 782, 2007;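 active = inhibition above about 30%, limit read from the data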;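 note: 0% = full FRET control wells and 100% = background wells lacking eIF4GI fragment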
MLLE-PAM2 inh = inhibitors of PABP1 MLLE–PAM2 peptide binding, primary screen, biochemical, fluorescence polarization, FITC-PAM2, GST-MLLE | Polyadenylate-binding protein 1 (Homo sapiens), P11940 | hit rate 0.36% among 360,000 | inhibition, % at 20 µM | AID 588489, 2011; in the data active = inhibition above about 35%, passing the limit was not always enough;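 note: plate controls were DMSO wells with GST-MLLE for no effect and wells lacking GST-MLLE protein for full effect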
Active calls of the source: *; ? = inconclusive; nt = no result given; + = active, no number; ! = not confirmed by another sample; [ ] = remark or other dose. Unless noted, the rule behind the calls is not given here.

SMILES	PERK inh	PABP polyA inh	PfM18AAP inh	eIF4H FP inh	eIF4E-4G inh	MLLE-PAM2 inh
CCOc1ccc(CN(C)C(=O)c2ccc3ccccc3n2)cc1	nt	5	2	-22	nt	2
COc1ccc(-n2c(C)cc(/C=C(\C#N)C(=O)NCc3ccco3)c2C)cc1	0	0.2*	-7	57	5	14
O=C1NC(=S)N(C(=O)c2ccc(F)cc2)/C1=C/c1ccccc1	-1	+	0	72*	7	-130
O=C(O)c1ccc(COc2ccc(/C=N/NC(=O)c3cccs3)cc2)cc1	0	58*	2	-1	-14	-111
COc1ccc(-n2ccnc(SCC(=O)NC3CCCC3)c2=O)cc1	nt	10	7	-1	nt	41*
COc1cccc(NC(=O)C2CCC(CNS(=O)(=O)c3ccc4c(c3)CC(C)N4C(C)=O)CC2)c1 (stereo unspecified)	nt	5	-5	1	nt	-17
O=[N+]([O-])c1cc(N=Nc2ccc3ccccc3c2)ccc1O	nt	-1	2	-2	nt	5
CC(=O)c1ccc(NC(=O)COc2ccc3c(c2)OCO3)cc1	2	2	4	2	1	-9
COc1ccc(/C(C)=N/Nc2nc(C)cc(-c3ccccc3)n2)cc1	nt	nt	nt	nt	nt	-6
O=C(/C=C/c1ccco1)Nc1cccc(C(=O)Nc2ccccc2C(=O)O)c1	2	74*	-21	89*	7	-20
COC(=O)CSC1=C(C#N)C(=O)NC(c2ccccc2)S1 (stereo unspecified)	0	11	10	-5	3	42*
COc1ccc2nc(NNC(=O)c3cc(=O)c4ccccc4o3)sc2c1	0	-8	9	7	0	-53
COc1ccc(-c2ncncc2-c2ccc(Cl)cc2)c(O)c1	3	17	-6	9	83*	0
Cc1nc2nc(C)n(CCN3CCOCC3)c(=O)c2c(-c2cccc([N+](=O)[O-])c2)c1C(=O)CCCCCCCCCCN1CCC(c2ccccc2)(c2ccccc2)CC1	nt	nt	nt	nt	nt	8
Cc1ccc(C)c(N=Cc2cc3c(cc2[N+](=O)[O-])OCO3)c1	1	2	17	72	8	4
COc1ccc(NC(=O)CSc2ccc(-c3ccco3)nn2)cc1	nt	7	-11	12	nt	17
CC(=O)N1CCN(S(=O)(=O)c2cccc(C(=O)NCCc3ccc(Cl)cc3)c2)CC1	nt	nt	nt	nt	nt	-7
CC(=C/c1ccccc1)/C=N/n1c(-c2ccco2)n[nH]c1=S	2	7	13	-6	2	-26
CO/N=C/C1C(=O)NN=C1c1ccccc1 (stereo unspecified)	0	93*	0	?	2	5
Cc1nnc(SCC(=O)Nc2ccccc2)[nH]c1=O	2	6	3	-1	3	29
O=C(CNC(=O)c1ccc(Oc2ccccc2)cc1)OC1CCCCC1=O (stereo unspecified)	1	4	-10	-5	-1	-10
Nc1n[nH]c(=S)n1/N=C1/C(=O)Nc2ccccc21	1	-10	32*	38	1	45*
COc1ccc(/C=N\NC(=O)c2ccc(F)cc2)cc1COc1cc(F)ccc1[N+](=O)[O-]	nt	-4	-14	7	nt	2
Nn1c(Cc2ccccc2F)n[nH]c1=S	1	-2	17	-4	-4	-24
O=C(COC(=O)COc1ccc(Cl)cc1)NC1CCCCCC1	nt	nt	nt	nt	nt	2
SMILES	PERK inh	PABP polyA inh	PfM18AAP inh	eIF4H FP inh	eIF4E-4G inh	MLLE-PAM2 inh
CC(C)C(C(=O)O)N1C(=O)/C(=C/C=C/c2ccco2)SC1=S (stereo unspecified)	2	79*	16	91*	46*	-4
CCOC(=O)Cc1c[nH]c(=S)[nH]c1=O	1	2	12	-3	5	40*
Cc1ccc2[nH]c3c(=O)n(CC(=O)N4CC(C)CC(C)C4)ncc3c2c1 (stereo unspecified)	nt	7	-4	-7	nt	8
O=C(COc1cc(Cl)ccc1Cl)Nc1ccc2[nH]c(=O)[nH]c2c1	nt	nt	nt	nt	nt	-10
COc1cc(/C=C/C(=O)NCC2CCCCC2)cc(OC)c1OC	nt	-10	-7	-21	nt	-10
O=C(/C=C/c1cccc([N+](=O)[O-])c1)Nc1ccc(NC(=O)c2cccs2)cc1	2	50*	-1	24	11	7
Cc1cc(C)nc(SCSc2nc(C)cc(C)n2)n1	0	-4	-1	-7	-1	13
O=C(Nc1nc(-c2ccccc2)cs1)c1ccco1	-2	-1	-2	3	66*	-9
CC1=C(C(=O)Nc2ccccc2)C(c2ccc(C)o2)n2c(s/c(=C\c3ccco3)c2=O)=N1 (stereo unspecified)	0	101*	23	84*	2	-76
S=c1[nH]nc(-c2ccco2)n1-c1ccc(Cl)cc1	1	4	30*	4	0	-6
O=C(O)c1ccc(N/N=C2/CCSc3ccc(F)cc32)cc1	nt	-1	29*	5	nt	0
CCOCCCNCc1ccc(OCCC(C)C)c(OC)c1	1	-15	4	-6	-2	10
CCOC(=O)C1=C(C)N(C)C(=O)NC1c1cccc2ccccc12 (stereo unspecified)	nt	10	1	-15	nt	-7
CCOC(=O)c1c(CSC(=N)N)n(-c2ccc(Br)cc2)c2cc(Br)c(OC(C)=O)cc12	-1	-4	0	5	37*[fluorescence artefact?]	1
Cc1ccc2c(Cl)cc(Cl)c(OCC(=O)NCc3ccco3)c2n1	0	62*	5	98*	47*[fluorescence artefact?]	nt
C=CCSc1nc(-c2ccc(OC)cc2)c(C#N)c(=O)n1CC=C	0	1	1	2	89*	-12
O=C(C1CCN(C2CCN(C/C=C/c3ccccc3)CC2)CC1)N1CCOCC1	1	3.0*	4	56*	0	-8
O=c1[nH]ncc(N/N=C\c2ccncc2)c1Cl	1	-1	3	-9	-1	0
Cc1ccc2c(c1)N(CCC(=O)NCCCN1CCCC1)C(=O)C(C)O2 (stereo unspecified)	nt	11	6	2	nt	-7
